Experimental data reported in the supplement of paper PMC7695840.
Counter-ions that a name gives are not always drawn.

Tests used:
[1] = tested on: Staphylococcus aureus MW2 delta-mecA (mecA-); experiment: normalized GFP fluorescence (growth of mecA- strain) (fraction of control range); higher = more growth of mecA- strain; conditions: compound concentration: 150 uM; cefoxitin: subinhibitory; fluorescent label: GFP
Summary of the method: (§1)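 Single-replicate 1536-well plates carried 150 μM compound (1.5% DMSO), onto which 5 µL/well of a 1:1 mix of pre-induced S. aureus MW2 cells was dispensed: gene-carrying cells tagged with DsRed and deletion cells tagged with GFP, in LB with a subinhibitory antibiotic dose set daily. Incubation ran 20 h at 37 °C, 90% humidity, unshaken, followed by DsRed (540/590) and GFP (485/520) reads. Per-plate scaling of each channel used single-strain control medians, and plates with high untreated ratios and rows with DsRed/GFP >10 were excluded.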

[2] = tested on: Staphylococcus aureus MW2 (mecA+); experiment: normalized DsRed fluorescence (growth of mecA+ strain) (fraction of control range); higher = more growth of mecA+ strain; conditions: compound concentration: 150 uM; cefoxitin: subinhibitory; fluorescent label: DsRed
Summary of the method: as §1

| Compound | normalized GFP fluorescence [1] | normalized DsRed fluorescence [2] |
| --- | --- | --- |
| CC(=O)[C@H]1CC[C@H]2[C@@H]3C=CC4=CC(=O)CC[C@@]4(C)[C@@H]3CC[C@]12C | 0.56 | 0.456 |
| CCCCc1nc(Cl)c(CO)n1Cc1ccc(-c2ccccc2-c2nnn[nH]2)cc1 | 0.297 | 0.864 |
| Clc1ccc2c(c1)C(N1CCNCC1)=Nc1ccccc1O2 | 0.114 | 1.74 |
| O=C(O)C1(C(=O)O)CCC1.[NH2-].[NH2-].[Pt+2] | 0.26 | 0.886 |
| NS(=O)(=O)c1cc2c(cc1Cl)N=CNS2(=O)=O | 0.373 | 0.683 |
| COc1c2occc2cc2ccc(=O)oc12 | 0.476 | 0.402 |
| CS(=O)(=O)c1ccc([C@@H](O)[C@@H](CO)NC(=O)C(Cl)Cl)cc1 | 0.776 | 0.661 |
| CNC(=O)c1cc(Oc2ccc(NC(=O)Nc3ccc(Cl)c(C(F)(F)F)c3)c(F)c2)ccn1 [Regorafenib (BAY 73-4506)] | 0.0128 | 0.0729 |
| Nc1ncnc2c1ncn2[C@@H]1O[C@H](CO)[C@@H](O)[C@@H]1O | 0.428 | 0.346 |
| Nc1nc(=O)n([C@@H]2CS[C@H](CO)O2)cc1F [Emtricitabine] | 0.4 | 0.622 |
| CCCCOc1ccc(C(=O)CCN2CCCCC2)cc1 | 0.00391 | 0.36 |
| CC(C)(Sc1cc(C(C)(C)C)c(O)c(C(C)(C)C)c1)Sc1cc(C(C)(C)C)c(O)c(C(C)(C)C)c1 | 0.792 | 0.839 |
| CCCCCNC(=N)N/N=C/c1c[nH]c2ccc(OC)cc12 | 0.0155 | 0.587 |
| O=C(CCCCCCC(=O)Nc1ccccc1)NO [Vorinostat (SAHA)] | 0.386 | 0.944 |
| OC[C@H]1O[C@@H](c2ccc(Cl)c(Cc3ccc(O[C@H]4CCOC4)cc3)c2)[C@H](O)[C@@H](O)[C@@H]1O | 0.499 | 0.698 |
| CN(C)C/C=C/C(=O)Nc1cc2c(Nc3ccc(F)c(Cl)c3)ncnc2cc1O[C@H]1CCOC1 [Afatinib (BIBW2992)] | -0.00507 | 1.68 |
| CN(C)[C@@H](CCOc1cccc2ccccc12)c1ccccc1 [Dapoxetine hydrochloride (Priligy)] | -0.00645 | 1.15 |
| N=C(N)NC(=O)c1nc(Cl)c(N)nc1N | 0.602 | 0.971 |
| N#C[C@@H]1CCCN1C(=O)CNC12CC3CC(CC(O)(C3)C1)C2 [Vildagliptin (LAF-237)] | 0.68 | 0.519 |
| C1CNCCN1 | 0.806 | 0.885 |
| Cc1ccccc1N1C(=O)c2cc(S(N)(=O)=O)c(Cl)cc2NC1C (stereo unspecified) | 0.113 | 1.33 |
| CC(C)n1c(/C=C/C(O)CC(O)CC(=O)O)c(-c2ccc(F)cc2)c2ccccc21 (stereo unspecified) | 0.0168 | 0.369 |

| Compound | normalized GFP fluorescence [1] | normalized DsRed fluorescence [2] |
| --- | --- | --- |
| COC(=O)Nc1nc2cc(Sc3ccccc3)ccc2[nH]1 | 0.378 | 0.601 |
| Cn1c(=O)c2c(ncn2C)n(C)c1=O | 0.319 | 0.708 |
| COc1cc(/C=C/C(=O)N2CCN(CC(=O)N3CCCC3)CC2)cc(OC)c1OC [Cinepazide maleate] | 0.547 | 0.533 |
| CN1C2=CC(=O)/C(=N\NC(N)=O)C=C2CC1S(=O)(=O)O (stereo unspecified) [Carbazochrome sodium sulfonate] | 0.171 | 0.676 |
| O=C(O)c1ccccc1C(=O)Nc1ccc(S(=O)(=O)Nc2nccs2)cc1 | 0.538 | 0.763 |
| CC(C(=O)O)c1ccc(-c2ccccc2)c(F)c1 (stereo unspecified) | 0.201 | 0.435 |
| O=C(CCBr)N1CCN(C(=O)CCBr)CC1 | 0.631 | 0.794 |
| CC1(C)S[C@@H]2[C@H](NC(=O)COc3ccccc3)C(=O)N2[C@H]1C(=O)O | 0.0184 | 0.0783 |
| CS(=O)(=O)c1ccc(C2=C(c3ccccc3)C(=O)OC2)cc1 | 0.195 | 0.89 |
| Cc1cc(O)cc(C)c1Cl | 0.0289 | 0.544 |
| CC(C)NCC(O)c1ccc(O)c(O)c1 (stereo unspecified) [Isoprenaline hydrochloride] | 0.458 | 0.758 |
| CC1=C(/C=C/C(C)=C/C=C/C(C)=C\C(=O)O)C(C)(C)CCC1 | 0.0602 | 0.671 |
| CC[C@]1(O)C[C@H]2CN(CCc3c([nH]c4ccccc34)[C@@](C(=O)OC)(c3cc4c(cc3OC)N(C=O)[C@H]3[C@@](O)(C(=O)OC)[C@H](OC(C)=O)[C@]5(CC)C=CCN6CC[C@]43[C@@H]65)C2)C1 | 0.501 | 0.633 |
| CC[C@H]1OC(=O)[C@H](C)[C@@H](O[C@H]2C[C@@](C)(OC)[C@@H](O)[C@H](C)O2)[C@H](C)[C@@H](O[C@@H]2O[C@H](C)C[C@H](N(C)C)[C@H]2O)[C@](C)(OC)C[C@@H](C)C(=O)[C@H](C)[C@@H](O)[C@]1(C)O [Clarithromycin (Biaxin, Klacid)] | 0.181 | 0.788 |
| NC(=O)c1ncn([C@@H]2O[C@H](CO)[C@@H](O)[C@H]2O)n1 | 0.38 | 0.58 |
| Cc1cccc(C)c1OCC(C)N (stereo unspecified) | 0.344 | 1.02 |
| CC(=O)CC(c1ccccc1)c1c(O)c2ccccc2oc1=O (stereo unspecified) | 0.718 | 0.285 |
| CN1CCC(=C2c3ccccc3CCc3sccc32)CC1 [Pizotifen malate] | 0.00361 | 1.4 |
| COc1ccc([C@@H]2Sc3ccccc3N(CCN(C)C)C(=O)[C@@H]2OC(C)=O)cc1 | 0.124 | 0.612 |
| C=C1CC[C@H](O)C/C1=C/C=C1\CCC[C@]2(C)[C@@H]([C@H](C)/C=C/[C@H](C)C(C)C)CC[C@@H]12 | 0.177 | 0.448 |
| CC(=O)Nc1cccc(-n2c(=O)n(C3CC3)c(=O)c3c(Nc4ccc(I)cc4F)n(C)c(=O)c(C)c32)c1 | 0.179 | 1.12 |
